Results reported in PubChem BioAssay.
Active and inactive are the calls of the source.

Key:
[1] = compound effects on differentiated 3T3-L1 adipocyte viability – cell-based, 3T3-L1 adipocytes, calcein-AM fluorescence, 48 h, basal, profiling panel (AID 1163); conditions: 3T3-L1 adipocytes viability, higher = more signal
[2] = compound effects on hepatocellular carcinoma cell viability – HepG2, calcein-AM fluorescence, 48 h, basal, profiling panel (AID 1164); conditions: higher = more signal
[3] = compound effects on multiple myeloma cell viability – MM1S, calcein-AM fluorescence, 48 h, basal, profiling panel (AID 1165); conditions: higher = more signal
[4] = calcein-AM signal in unstimulated myeloma cells – cell-based, calcein-AM fluorescence, 48 h, PK04 Diversity Set, profiling panel (AID 1166); conditions: RPMI8226 myeloma viability, higher = more signal;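 also: cells grown under basal conditions without added stimulus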
[5] = JC-1 mitochondrial signal, unstimulated HepG2 cells – cell-based, JC-1 fluorescence, 24 h, 100 nL compound, profiling panel (AID 1167); conditions: HepG2 mitochondrial potential, higher = more signal
[6] = JC-1 mitochondrial signal, unstimulated adipocytes – cell-based, JC-1 fluorescence, 3T3-L1 adipocytes, 24 h, 100 nL compound, profiling panel (AID 1168); conditions: JC-1 mitochondrial fluorescence, higher = more signal, called active from +8 up or from −8 down
[7] = JC-1 mitochondrial signal, unstimulated myeloma cells – cell-based, JC-1 fluorescence, RPMI8226, 24 h, 100 nL compound, profiling panel (AID 1169); conditions: JC-1 mitochondrial potential fluorescence, higher = more signal
[8] = JC-1 mitochondrial signal, unstimulated MM1S myeloma – cell-based, JC-1 fluorescence, 24 h, 100 nL compound, profiling panel (AID 1170); conditions: MM1S mitochondrial potential, higher = more signal
[9] = resazurin metabolic signal in A549 cells – cell-based, resazurin fluorescence, 24 h, PK04 Diversity Set, profiling panel (AID 1171); conditions: A549 viability, higher = more signal, called active from +8 up or from −8 down
[10] = resazurin metabolic signal in HepG2 cells – cell-based, resazurin fluorescence, 24 h, PK04 Diversity Set, profiling panel (AID 1172); conditions: HepG2 viability, higher = more signal
[11] = budding yeast growth changes without added modifier – OD600, strain BY4716, 24 h, basal condition, primary screen (AID 1173); conditions: S. cerevisiae BY4716 growth, OD600, 24 h; higher = more signal, called active from +8 up or from −8 down
[12] = viability profiling in MM1S myeloma cells – cell-based, resazurin fluorescence, basal, 24 h, PK04 Diversity Set, profiling panel (AID 1174); conditions: higher = more signal, called active from +8 up or from −8 down
[13] = target: Dihydroorotate dehydrogenase (quinone), mitochondrial (Plasmodium falciparum (isolate 3D7)) (UniProt Q08210); assay: inhibition of P. falciparum DHODH – biochemical, C-terminal His tag, absorbance 600 nm, primary screen (AID 1175); conditions: PfDHODH enzyme, DCIP absorbance 600 nm; higher = more signal, called active from +8 up or from −8 down;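 also: recombinant parasite enzyme with a five histidine tag at its C terminus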
[14] = growth modulation of vineyard yeast isolate – strain RM11-1a, OD600, basal, 24 h, primary screen (AID 1177);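 also: cultures grown under basal conditions with no added stressor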; conditions: S. cerevisiae RM11-1a growth, OD600, 24 h; higher = more signal, called active from +8 up or from −8 down
[15] = growth of efflux-deficient E. coli DRC39 – strain DRC39, OD650, 24 h, E. coli filamentation inducers, primary screen (AID 1178);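 also: growth measured as culture turbidity by optical density at 650 nm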; conditions: E. coli DRC39 acrAB, higher = more signal, called active from +8 up or from −8 down
[16] = growth of efflux-deficient E. coli DRC39 – strain DRC39, OD650, 48 h, E. coli filamentation inducers, primary screen (AID 1179);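 also: screen aims at cell division blockers that make cells filament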; conditions: E. coli DRC39 delta-acrAB growth, higher = more signal, called active from +8 up or from −8 down
[17] = viability profiling in RPMI8226 myeloma cells – cell-based, resazurin fluorescence, basal, 24 h, PK04 Diversity Set, profiling panel (AID 1180); conditions: higher = more signal;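 also: RPMI8826 multiple myeloma cell line at 5000 cells per well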
[18] = target: E3 ubiquitin-protein ligase XIAP (Homo sapiens) (UniProt P98170); assay: small molecules binding XIAP protein – biophysical, small-molecule microarray, fluorescence 635 nm, primary screen (AID 1181); conditions: higher = more signal;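 also: score merges 667 nm emission and signal to noise over triplicate slides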
[19] = tested on: XIP peptide (Xip251-270) binding; assay: XIP fragment 251-270 binding compounds – biochemical, small-molecule microarray, fluorescence 635/667 nm, 0.1 µg/mL protein, primary screen (AID 1182); conditions: fluorescent protein binding, 635 nm, higher = more signal, called active from +8 up or from −8 down
XIP peptide (Xip251-270) = assay: compounds binding XIP fragment 251-270 – biochemical, small-molecule microarray, fluorescence 635/667 nm, 0.5 µg/mL protein, primary screen (AID 1183); conditions: fluorescence 635 nm, higher = more signal

E3 ubiquitin-protein ligase XIAP (Homo sapiens), sequence (P98170 whole entry, looked up, the tested form may be a part): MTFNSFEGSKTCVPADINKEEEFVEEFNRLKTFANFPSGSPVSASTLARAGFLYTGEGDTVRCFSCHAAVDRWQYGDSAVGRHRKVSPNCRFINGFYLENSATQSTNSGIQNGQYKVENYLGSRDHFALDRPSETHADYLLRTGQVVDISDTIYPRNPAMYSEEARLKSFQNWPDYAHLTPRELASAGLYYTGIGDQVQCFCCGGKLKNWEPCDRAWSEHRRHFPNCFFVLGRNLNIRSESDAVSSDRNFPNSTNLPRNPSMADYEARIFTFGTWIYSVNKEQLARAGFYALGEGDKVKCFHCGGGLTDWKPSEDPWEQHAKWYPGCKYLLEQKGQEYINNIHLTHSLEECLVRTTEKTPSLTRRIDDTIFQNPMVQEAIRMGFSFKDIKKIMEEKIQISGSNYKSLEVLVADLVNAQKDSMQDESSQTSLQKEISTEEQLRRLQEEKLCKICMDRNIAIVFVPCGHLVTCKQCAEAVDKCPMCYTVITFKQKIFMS
Dihydroorotate dehydrogenase (quinone), mitochondrial (Plasmodium falciparum (isolate 3D7)), sequence (Q08210 whole entry, looked up): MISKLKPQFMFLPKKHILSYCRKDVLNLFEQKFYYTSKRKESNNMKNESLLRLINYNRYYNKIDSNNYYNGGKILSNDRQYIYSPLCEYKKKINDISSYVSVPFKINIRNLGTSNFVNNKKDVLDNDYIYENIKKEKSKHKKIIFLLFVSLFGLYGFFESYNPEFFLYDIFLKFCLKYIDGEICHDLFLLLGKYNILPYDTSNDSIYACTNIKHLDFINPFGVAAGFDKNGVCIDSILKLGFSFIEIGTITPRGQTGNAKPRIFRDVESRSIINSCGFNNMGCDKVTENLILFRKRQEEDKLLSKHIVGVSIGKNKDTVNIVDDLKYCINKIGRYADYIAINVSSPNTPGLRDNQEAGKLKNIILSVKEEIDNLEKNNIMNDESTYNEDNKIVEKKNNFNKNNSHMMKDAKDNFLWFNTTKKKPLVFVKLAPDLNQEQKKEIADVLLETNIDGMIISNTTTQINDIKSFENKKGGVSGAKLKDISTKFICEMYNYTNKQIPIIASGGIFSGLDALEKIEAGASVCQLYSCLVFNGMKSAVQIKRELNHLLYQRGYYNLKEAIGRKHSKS

SMILES | z-score [1] | z-score [2] | z-score [3] | z-score [4] | z-score [5] | z-score [6] | z-score [7] | z-score [8] | z-score [9] | z-score [10] | z-score [11] | z-score [12] | composite z-score [13] | z-score [14] | z-score [15] | z-score [16] | z-score [17] | composite z-score [18] | composite z-score [19] | composite z-score (XIP peptide (Xip251-270))
NC(=O)NCC#Cc1ccc2c(c1)[C@]1(C(=O)N2)[C@H](c2ccc(OCCO)cc2)N2[C@H](c3ccccc3)[C@H](c3ccccc3)OC(=O)[C@H]2[C@@H]1C(=O)Nc1nc2ccccc2s1 | 1.17 | -0.348 | -0.285 | 1.55 | -3.12 | 2.65 (inactive) | -0.999 | -1.68 | 0.641 (inactive) | 0.0219 | 1.44 (inactive) | 1.33 (inactive) | -0.212 (inactive) | 3.21 (inactive) | 0.606 (inactive) | 0.681 (inactive) | 1.2 | -0.0398 | 0.245 (inactive) | -0.587
COCCCNC(=O)[C@@]1(C)c2ccccc2C(=O)N(Cc2cc(F)cc(C(F)(F)F)c2)[C@H]1c1ccc(CO)cc1 | 0.604 | -0.176 | 0.534 | -0.0765 | 1.32 | 0.0832 (inactive) | -0.69 | 0.659 | 0.914 (inactive) | -0.0724 | 0.416 (inactive) | 1.09 (inactive) | 0.408 (inactive) | 1.35 (inactive) | 1.04 (inactive) | 0.359 (inactive) | 1.31 | 2.62 | -0.268 (inactive) | -1.16
COCCCNC(=O)[C@@]1(Cc2ccccc2)N=C(c2ccc(OCCCO)cc2)O[C@H]1c1ccccc1N=[N+]=[N-] | 1.95 | -0.121 | -1.67 | -4.02 | 1.12 | 2.93 (inactive) | -1.1 | -0.433 | -1.83 (inactive) | 0.357 | 0.346 (inactive) | -1.13 (inactive) | 1.37 (inactive) | 2.42 (inactive) | 1.22 (inactive) | 0.18 (inactive) | -2.12 | 0.085 | 0.619 (inactive) | -0.473
COc1ccc(CCNC(=O)[C@@]2(Sc3ccc(C)cc3)CC(=O)N(Cc3ccccc3)[C@@H]2c2ccc(CO)cc2I)cc1 | 1.14 | -0.46 | -1.78 | -2.05 | 1.17 | 0.0695 (inactive) | -0.861 | -1.3 | 1.28 (inactive) | 0.278 | -1.92 (inactive) | -2.26 (inactive) | 0.341 (inactive) | 0.893 (inactive) | 0.361 (inactive) | -0.0855 (inactive) | -1.5 | 0.0623 | -0.281 (inactive) | -0.0462
CCN(CC)c1ccc(N2CC=CC34O[C@@H]5C=CCOC(=O)[C@@H]5[C@H]3C(=O)N(C(C)CO)[C@@H]4C2=O)cc1 (stereo not given in full) | 0.754 | 0.0598 | 1.15 | -0.262 | 0.469 | 0.382 (inactive) | -0.809 | 0.907 | 0.924 (inactive) | 0.878 | -0.746 (inactive) | 1.3 (inactive) | -0.393 (inactive) | -0.0464 (inactive) | 1.7 (inactive) | 1.31 (inactive) | 0.587 | -0.0277 | 0.149 (inactive) | -1.73
COCCOC(=O)N1C(=O)[C@@]2(c3cc(C#CC4(O)CCCCCC4)ccc31)[C@H](C(=O)NC[C@H](O)c1ccccc1)[C@H]1C(=O)O[C@H](c3ccccc3)[C@H](c3ccccc3)N1[C@@H]2c1ccccc1OCCO | 1.76 | -1.41 | -3.26 | -3.76 | -1.3 | 0.951 (inactive) | -0.939 | -1.75 | -0.0869 (inactive) | -0.0252 | 1.26 (inactive) | -1.35 (inactive) | 0.811 (inactive) | 3.05 (inactive) | 0.634 (inactive) | 1.05 (inactive) | -1.93 | -0.105 | 0.551 (inactive) | 0.751
CO[C@H]1O[C@H](CO)[C@@H](OC(=O)Nc2ccccc2)[C@H](OC(=O)Nc2ccc3c(c2)OCO3)[C@H]1OC(=O)Nc1ccc2c(c1)OCO2 | 1.27 | -1.27 | -1.03 | -1.98 | -0.136 | 3.03 (inactive) | -0.629 | 0.398 | -1.33 (inactive) | -0.697 | -0.613 (inactive) | -0.652 (inactive) | -0.48 (inactive) | 1.69 (inactive) | 2.13 (inactive) | 0.828 (inactive) | -0.638 | 0.137 | 1.04 (inactive) | 0.846
C=C(COC)C(=O)CC[C@@H](OC(=O)c1ccccc1-c1ccccc1C(=O)O)c1cccc(OCCO)c1 | 0.649 | -0.441 | -1.99 | -1.43 | 0.0537 | 0.469 (inactive) | -0.0226 | 1.4 | 1.2 (inactive) | 0.417 | -0.749 (inactive) | 0.0335 (inactive) | -0.733 (inactive) | 0.291 (inactive) | 1.16 (inactive) | 0.755 (inactive) | 0.458 | 0.109 | 0.43 (inactive) | -0.29
C#CCN1C(C(=O)OCC)OC[C@H]1c1ccccc1 (stereo not given in full) | 0.714 | -0.0851 | 0.712 | -0.181 | 1.06 | 0.842 (inactive) | 0.297 | -0.316 | -0.282 (inactive) | 0.513 | -6.25 (inactive) | 1.49 (inactive) | 0.253 (inactive) | -2.24 (inactive) | 2.47 (inactive) | 0.724 (inactive) | 0.0912 | -0.227 | -0.0319 (inactive) | -0.258
